Screening data from PubChem BioAssay.
DAX1 inh-1 = DAX1 (NR0B1) inhibitors, primary screen, cell-based, HEK293, Gal4-DAX1, luciferase luminescence. Nuclear receptor subfamily 0 group B member 1 (Homo sapiens), P51843. HEK293 Gal4-DAX1 luciferase reporter. inhibition, % at 6.75 µM. 340,000 tested, 0.99% active. AID 504766, 2011;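 active means inhibition above the mean over all tested compounds plus 3 SD, cut at about 4.2% in these data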;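 further: inhibition shows as a rise in luminescence from relieved DAX1 repression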
Target sequence (P51843 207-470 limits assumed): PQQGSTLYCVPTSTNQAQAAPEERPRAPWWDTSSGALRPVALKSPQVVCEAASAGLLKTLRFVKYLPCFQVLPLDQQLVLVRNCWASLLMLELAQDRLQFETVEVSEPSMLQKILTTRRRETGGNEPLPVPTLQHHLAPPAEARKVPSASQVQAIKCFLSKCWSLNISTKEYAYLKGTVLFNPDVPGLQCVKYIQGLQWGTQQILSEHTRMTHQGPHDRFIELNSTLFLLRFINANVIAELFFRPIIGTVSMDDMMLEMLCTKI
hcDAF-12 act = H. contortus DAF-12 nuclear receptor activators, primary screen, cell-based, luminescence, HEK293, lit1-tk-luc reporter. activation, % at 6.8 µM. HEK293 hcDAF-12 lit1-tk-luc reporter; 0% DMSO, 100% Δ7-dafachronic acid. AID 652067, 2013. 370,000 tested, 1.4% active;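 active means activation above the mean of all tested compounds plus 3 SD, cut at about 5.5% in these data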
ssDAF12 agonist = S. stercoralis DAF-12 nuclear receptor activators, primary screen, cell-based, luminescence, HEK293, GRIP1 co-expression, lit1-tk-luc; HEK293 ssDAF-12/GRIP1 lit1-tk-luc reporter; % of 3 µM dafachronic acid response; activation, % at 6.8 µM; 370,000 tested, 1% active; AID 652126, 2013;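 active means activation above the mean over all tested compounds plus 3 SD, cut at about 0.9% in these data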
hgDAF12 agonist = H. glycines DAF-12 receptor agonists, primary screen, cell-based, luminescence, HEK293, GAL4 fusion, UAS-luciferase | 370,000 tested, 1.8% active | HEK293 GAL4-hgDAF12 UAS-luciferase reporter, agonist luminescence; normalized to butyrate control | Nuclear hormone receptor DAF-12 (Heterodera glycines), GAL4 fusion | activation, % at 6.8 µM | AID 687014, 2013;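 active means activation above a cutoff set at the mean of all screened compounds plus 3 SD, cut at about 10% in these data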
DAX1 inh-2 = DAX1 (NR0B1) inhibitors on StAR promoter, primary screen, cell-based, luminescence, SF-1 (NR5A1), full-length DAX-1; 370,000 tested, 1.1% active; HEK293T StAR-luciferase reporter, SF-1/DAX-1 repression relief; inhibition, % at 6.8 µM; AID 652010, 2013;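 active means inhibition above the mean over all tested compounds plus 3 SD, cut at about 3.6% in these data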;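 further: higher inhibition means more luminescence from relief of DAX-1 repression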
Hits are given with their value. Most compounds without a hit are left out; they make up all but 4.1% or so of the library.

How did Nc1ccc(O)c2c1C(=O)c1ccccc1C2=O do in these assays?
DAX1 inh-1: 4.4; hcDAF-12 act: inactive; ssDAF12 agonist: inactive; hgDAF12 agonist: inactive; DAX1 inh-2: inactive

How did Cc1ccc(OCCOc2ccc(Cl)cc2Cl)c(Br)n1 do in these assays?
hcDAF-12 act: inactive; ssDAF12 agonist: inactive; hgDAF12 agonist: 12

How did COc1ccc(NC(=O)N(CCc2c(C)[nH]c3ccccc23)Cc2cccs2)cc1OC do in these assays?
hcDAF-12 act: inactive; ssDAF12 agonist: inactive; hgDAF12 agonist: inactive; DAX1 inh-2: inactive

What do the screens show for `CCCc1nc2ccc(C(=O)OC)cn2c1Cc1ccccc1`?
hcDAF-12 act: inactive; ssDAF12 agonist: 1.0; hgDAF12 agonist: inactive; DAX1 inh-2: inactive

Results for COc1cc(-n2c(C)nc3cc(C(=O)N4CCCN(C(C)=O)CC4)ccc32)cc(OC)c1OC ?
hcDAF-12 act: inactive; ssDAF12 agonist: inactive; hgDAF12 agonist: inactive; DAX1 inh-2: inactive

What do the screens show for `CC(C)(C)n1cnc2cc(NC(=O)c3ccccc3)ccc21`?
DAX1 inh-1: 5.5; hcDAF-12 act: inactive; ssDAF12 agonist: inactive; hgDAF12 agonist: 11; DAX1 inh-2: inactive

How did CC(=O)Nc1sc2c(c1C(c1cccc(Cl)c1)N1CCN(CCO)CC1)CCCC2 (stereo unspecified) do in these assays?
DAX1 inh-1: 4.9; hcDAF-12 act: inactive; ssDAF12 agonist: inactive; hgDAF12 agonist: inactive; DAX1 inh-2: inactive

Results for O=c1c2ccccc2oc2ccc(-c3ccc4[nH]ccc4c3)cc12 ?
DAX1 inh-1: inactive; hcDAF-12 act: inactive; ssDAF12 agonist: inactive; hgDAF12 agonist: 11; DAX1 inh-2: 5.0

What do the screens show for `CC(C)CN1C(=O)C[C@@]2(C(=O)N(C)c3ccc(NS(=O)(=O)C4CCCCC4)cc32)C1c1ccccc1` (stereo partly specified)?
hcDAF-12 act: inactive; ssDAF12 agonist: inactive; hgDAF12 agonist: inactive; DAX1 inh-2: inactive

How did O=C(O)CCc1ccc(-c2cccs2)n1NC(=O)c1ccc(O)cc1 do in these assays?
DAX1 inh-1: inactive; hcDAF-12 act: inactive; ssDAF12 agonist: inactive; hgDAF12 agonist: inactive; DAX1 inh-2: inactive

What do the screens show for `S=C(Nc1ccccc1)Nc1ccccc1-n1cccc1`?
hcDAF-12 act: 5.7; ssDAF12 agonist: inactive; hgDAF12 agonist: inactive; DAX1 inh-2: inactive

How did N#Cc1ccccc1OCC(=O)NCC1(N2CCCCC2)CCCCC1 do in these assays?
DAX1 inh-1: inactive; hcDAF-12 act: inactive; ssDAF12 agonist: 1.5; hgDAF12 agonist: inactive; DAX1 inh-2: inactive

Results for O=C(O)Cn1c(O)c(C2=c3ccccc3=NC2=O)sc1=O ?
DAX1 inh-1: inactive; hcDAF-12 act: inactive; ssDAF12 agonist: inactive; hgDAF12 agonist: inactive; DAX1 inh-2: inactive

What do the screens show for `CN(C)/C=C/C(=O)c1ccc2noc(-c3ccc(F)cc3)c2c1`?
DAX1 inh-1: 4.8; hcDAF-12 act: inactive; ssDAF12 agonist: inactive; hgDAF12 agonist: inactive; DAX1 inh-2: inactive

Results for CC(C)(C)c1ccc(-c2nnc(SCc3cccc4ccccc34)n2Cc2ccco2)cc1 ?
hcDAF-12 act: inactive; ssDAF12 agonist: inactive; hgDAF12 agonist: inactive; DAX1 inh-2: inactive

How did CCOC(=O)/C(N=Nc1ccc2c(c1)OCO2)=C(\C)O do in these assays?
DAX1 inh-1: 6.3; hcDAF-12 act: inactive; ssDAF12 agonist: inactive; hgDAF12 agonist: inactive; DAX1 inh-2: inactive

What do the screens show for `COc1cc(OC)cc(C(=O)Nc2cccc3c2CCCC3)c1`?
DAX1 inh-1: inactive; hcDAF-12 act: inactive; ssDAF12 agonist: inactive; hgDAF12 agonist: inactive; DAX1 inh-2: inactive

Results for COC(=O)[C@H](CCSC)NC(=O)Cn1cnc(C(=O)Nc2ccc(C)c(C)c2)n1 ?
DAX1 inh-1: inactive; hcDAF-12 act: 5.7; ssDAF12 agonist: inactive; hgDAF12 agonist: 11; DAX1 inh-2: inactive

Results for Cc1ccc(-c2onc3ccc(C4(C)OCCO4)cc23)cc1 ?
DAX1 inh-1: inactive; hcDAF-12 act: inactive; ssDAF12 agonist: inactive; hgDAF12 agonist: inactive; DAX1 inh-2: inactive

Results for O=C(O)c1ccc(OCCCCCCOC2CCCCO2)cc1 (stereo unspecified) ?
DAX1 inh-1: 4.5; hcDAF-12 act: inactive; ssDAF12 agonist: inactive; hgDAF12 agonist: inactive; DAX1 inh-2: inactive

What do the screens show for `N/C(=N\OC(=O)c1ccc2c(c1)OCO2)c1cccc([N+](=O)[O-])c1`?
DAX1 inh-1: inactive; hcDAF-12 act: inactive; ssDAF12 agonist: inactive; hgDAF12 agonist: inactive; DAX1 inh-2: inactive

What do the screens show for `CC1=NN(c2nc(-c3ccc(C)cc3)cs2)C(=O)C1N=Nc1cccc(O)c1` (stereo unspecified)?
DAX1 inh-1: inactive; hcDAF-12 act: inactive; ssDAF12 agonist: inactive; hgDAF12 agonist: inactive; DAX1 inh-2: inactive

What do the screens show for `COCCN1CCCc2nc(-c3ccc(Br)cc3)ccc21`?
hcDAF-12 act: inactive; ssDAF12 agonist: inactive; hgDAF12 agonist: 11; DAX1 inh-2: 4.0

Results for CNc1ccc(-c2cccc(CO)c2)cn1 ?
hcDAF-12 act: inactive; ssDAF12 agonist: inactive; hgDAF12 agonist: 11; DAX1 inh-2: inactive

How did Cc1csc(NC(=O)c2ccco2)n1 do in these assays?
DAX1 inh-1: inactive; hcDAF-12 act: inactive; ssDAF12 agonist: 1.0; hgDAF12 agonist: inactive; DAX1 inh-2: inactive

Results for Cc1c(C)c2ccc(OCC(=O)Nc3ccccn3)cc2oc1=O ?
DAX1 inh-1: inactive; hcDAF-12 act: inactive; ssDAF12 agonist: inactive; hgDAF12 agonist: inactive; DAX1 inh-2: inactive

What do the screens show for `COC(=O)[C@]12CCCCC=C1N(Cc1ccc(OC)cc1)C(=O)[C@@H]2CC(=O)NCCc1ccccc1OC`?
hcDAF-12 act: inactive; ssDAF12 agonist: inactive; hgDAF12 agonist: inactive; DAX1 inh-2: inactive

What do the screens show for `COc1ccc(/C=C2\SC(=S)N(CCCC(=O)Nc3ccccc3C(=O)O)C2=O)cc1OC`?
DAX1 inh-1: inactive; hcDAF-12 act: 6.3; ssDAF12 agonist: inactive; hgDAF12 agonist: inactive; DAX1 inh-2: inactive

Results for CC(=O)c1cccc(NC(=S)NC(=O)c2cccc(C)c2)c1 ?
DAX1 inh-1: inactive; hcDAF-12 act: inactive; ssDAF12 agonist: inactive; hgDAF12 agonist: 12.6; DAX1 inh-2: inactive

Results for CCOC(=O)c1c(O)c(Cl)c(C)[nH]c1=O ?
DAX1 inh-1: inactive; hcDAF-12 act: inactive; ssDAF12 agonist: inactive; hgDAF12 agonist: 12; DAX1 inh-2: inactive
